# Whole data set: some 33,000 sequences, median “E-score (dimensionless, -0.5 to 0.5)” near -0.058, cut for the highest 2% near 0.35. The list comes from a sample in which the highest values are over-represented; it also holds similar and randomly drawn sequences.
# Tested on: MvaT
# Assay: PBM 8-mer E-score (mean of HK and ME arrays) (E-score (dimensionless, -0.5 to 0.5)); higher = stronger relative binding preference
# Method: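 Protein binding microarray: GST-tagged full-length MvaT (P. aeruginosa PAO1) bound to two universal double-stranded 60-mer arrays (ME and HK), each with a constant 25-mer primer and a variable 35-mer region covering all 8-mers. The 8-mer E-score (rank-based, range -0.5 to 0.5, >0.45 = specific binding) is the mean of the two arrays.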
row,Sequence,PBM 8-mer E-score
1,AGTAATGG,0.124
2,GAATATAA,0.38
3,AATATTTA,0.45
4,ATACAATC,0.18
5,TTCCAGAA,0.055
6,AAATACTG,0.244
7,GATAGGAA,-0.0142
8,CTATTCTA,0.131
9,AGTCGACG,-0.209
10,AATCATAA,0.306
11,ACATTGTC,0.116
12,AAATATTA,0.438
13,CTCAAGGA,-0.151
14,GAATATAC,0.298
15,AAGTTTAG,0.288
16,TACTGTAA,0.336
17,ACAGGAAC,-0.0162
18,GCAACGAC,-0.141
19,TAATTAGA,0.353
20,ATATAAGA,0.388
21,AACCAGGC,-0.183
22,ATGTATAC,0.332
23,ATTATCAC,0.24
24,ATATTGTG,0.251
25,ACATTTCA,0.153

row,Sequence,PBM 8-mer E-score
1,AGAAAGAC,0.00959
2,ACATTATA,0.396
3,CTTATAAC,0.352
4,GATAATGC,0.151
5,AAATCTAC,-0.0273
6,ATTATTGC,0.292
7,AGGCTAAG,-0.0142
8,GATTATCC,0.209
9,ACTAGTAG,0.0918
10,CATTATCC,0.235
11,CGATATTA,0.331
12,CGCAACCC,-0.0943
13,TAACAGGA,0.223
14,CTGAAAAG,-0.0791
15,AATATTTG,0.349
16,TATAAAGA,0.327
17,ATAAAATA,0.427
18,AACCGCTC,-0.22
19,ACATTGCC,0.0616
20,AGTGGGCA,0.0126
21,GAAATGTA,0.259
22,AAAGTTAT,0.36
23,ACATATTA,0.44
24,TATAATAA,0.477
25,AGCGTTGA,-0.0483

row,Sequence,PBM 8-mer E-score
1,ATCATATG,0.241
2,CTAAGTTA,0.352
3,ACCCGGGA,-0.218
4,GATATTCA,0.0985
5,GCATACCC,0.0205
6,AACTACCA,0.17
7,AAAAATAC,0.158
8,TCACGCAA,-0.124
9,ATCAGTCG,-0.0941
10,AAAATTTA,0.311
11,AATAATTA,0.463
12,TAAATGTA,0.359
13,ATTTACTC,0.0973
14,CCTTATTA,0.292
15,CGCAAGTA,0.195
16,AAAGTATA,0.41
17,AGATGAGA,0.0308
18,GCTTTAAA,0.249
19,AATTAGTA,0.384
20,ATATGTCG,0.22
21,CTATCCAG,-0.0225
22,CGAAATTC,0.192
23,GGACAGTA,-0.0349
24,CCGGTGAA,-0.0479
25,AAGTTAAA,0.411

row,Sequence,PBM 8-mer E-score
1,TCAAATAA,0.28
2,AGGTGACT,-0.173
3,CTACATGC,-0.081
4,ACATTAAT,0.382
5,ATCTTATA,0.238
6,CAGAGCCC,-0.374
7,GTTTATCA,0.19
8,AATTCTAC,0.188
9,GGATTTTA,0.112
10,ATATCGTA,0.207
11,AAGAAACT,0.186
12,TACTTATA,0.389
13,CTATAAAG,0.0669
14,AATAAAAC,0.341
15,ACTAGTTA,0.345
16,TCATGACA,-0.0413
17,AGAAATAC,0.157
18,AACCGACG,-0.000494
19,TAATAAGA,0.375
20,CTAATGCA,-0.0396
21,ATGCATGA,-0.142
22,ACAGATAC,0.102
23,CTTTAGAC,0.0841
24,ACTATTAT,0.425
25,CTCTTATA,0.289

row,Sequence,PBM 8-mer E-score
1,AAAAAGGT,-0.0123
2,AATTAACG,0.28
3,TGTAATAA,0.399
4,AATCCACA,0.139
5,ATAACTTG,0.38
6,GTTATAGA,0.222
7,GCATTATA,0.309
8,CTAAGCAC,-0.0271
9,AGATCGCG,-0.153
10,CGTATATC,0.143
11,CCGCCGGC,-0.321
12,GGGTGCGA,-0.091
13,CGTTCAAG,-0.0745
14,AACTTAAA,0.352
15,ATCAGGCG,-0.0225
16,CTAATAAG,0.213
17,CATTATAA,0.389
18,GCAAAATA,0.198
19,AGAATTTA,0.262
20,CACAAATA,0.338
21,CAGCACAA,-0.0547
22,CTCGCAGC,-0.11
23,AAGATATG,0.136
24,TGCATCCA,-0.0802
25,AACTATAT,0.349

row,Sequence,PBM 8-mer E-score
1,AAGTTTCA,0.303
2,AAATTAGT,0.281
3,CTAACTTC,0.168
4,ACAATTAG,0.315
5,GTATTTTA,0.37
6,ATAATATG,0.435
7,GAAATAAA,0.405
8,ACTTACAA,0.307
9,CAGGTGTC,-0.277
10,GAGTACAC,-0.00583
11,CTATAATC,0.295
12,ACATATGG,0.145
13,AGGAATGG,-0.0828
14,CCCGGCCC,-0.325
15,AAATGTAC,0.14
16,AACATACT,0.207
17,ATATATGA,0.439
18,GGCCCCTA,-0.222
19,CAAGCAGA,-0.0444
20,CTACTAAG,-0.00927
21,GACTTCAA,0.0947
22,CATTAACA,0.274
23,ATTGCGCA,0.111
24,GATATCAA,0.25
25,AATAGTTA,0.387

row,Sequence,PBM 8-mer E-score
1,GGGGCCAA,-0.225
2,AAAACTGT,0.0621
3,CAAAGTTA,0.265
4,AGCCTATA,0.179
5,AATTCTGG,0.076
6,ACCCGTTG,-0.195
7,AAAATAAA,0.409
8,GCCGATGA,-0.199
9,GTCTTATA,0.325
10,AATTAATG,0.359
11,AATTAAGT,0.395
12,GTCATATA,0.282
13,AAAACCTT,0.103
14,ACTCATCA,0.0732
15,CATCCAAA,0.0181
16,AAAACTGA,0.0579
17,GACAAATC,-0.0221
18,GACTTTGC,0.127
19,TAGTTATA,0.402
20,AGCTGCAC,-0.122
21,ATGTTCTA,0.0957
22,AGTTAAAA,0.37

# Reference: the supplement of paper PMC4466236
